# Test results taken from the supplement of paper PMC3334620.
# In all, about 33,000 sequences were measured (“E-score (-0.5 to 0.5)”: median about -0.0034, highest 2% from about 0.25 on). Shown is part of a subset that was picked to be rich in the highest values.
# Biological target: T1, Yap3 (UniProt P38749)
# T1 sequence: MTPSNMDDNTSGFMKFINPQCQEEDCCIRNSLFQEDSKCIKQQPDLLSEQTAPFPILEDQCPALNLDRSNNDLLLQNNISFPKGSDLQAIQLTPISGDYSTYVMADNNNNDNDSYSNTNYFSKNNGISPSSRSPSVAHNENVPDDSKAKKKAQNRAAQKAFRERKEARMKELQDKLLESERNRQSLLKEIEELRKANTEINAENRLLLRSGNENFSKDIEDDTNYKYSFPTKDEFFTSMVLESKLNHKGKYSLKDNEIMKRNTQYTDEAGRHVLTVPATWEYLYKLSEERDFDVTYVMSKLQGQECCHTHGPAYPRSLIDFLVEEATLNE
# Test: PBM E-score (8-mer binding enrichment) (E-score (-0.5 to 0.5)); higher = stronger / more preferred TF binding
# Conditions: protein concentration: 100 nM; construct: GST-full length
# Procedure: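 Universal 'all 10-mer' protein binding microarrays (Agilent AMADID 015681) probed with GST-tagged S. cerevisiae TFs (full-length or DBD) made by in vitro transcription/translation (PURExpress), about 100-200 nM. Bound TF was detected with fluorescent anti-GST. Each ungapped 8-mer (which stands for itself and its reverse complement) is scored by the PBM enrichment score (E-score), a modified Wilcoxon-Mann-Whitney statistic from -0.5 to +0.5, computed with the Universal PBM Analysis Suite. Scale: above 0.35 generally sequence-specific binding.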
row,Sequence,PBM E-score
1,CAGACCTC,-0.181
2,CCTAACAG,0.0154
3,CTTATTAC,0.251
4,CATATTAC,0.282
5,CATACACC,0.0314
6,ACTGGACC,-0.196
7,CTAATTAG,0.347
8,GATCAACA,-0.0544
9,CAATCAAA,0.0584
10,TACTGAAA,0.273
11,ATGTGTTA,0.2
12,AGAGATCA,0.0988
13,AATTAATT,0.211
14,CGTGGCTC,-0.321
15,AATCGCGA,0.255
16,CGCGTAAA,0.255
17,CGCACTTA,-0.0802
18,CACGTAAA,-0.0521
19,ATAGATTA,0.348
20,AAAAATAA,0.25
21,TGTTCTAA,0.256
22,AGACTGAA,-0.0205
23,ATCATAAG,0.247
24,CCCCCTAA,-0.291
25,AAATTGTC,0.154

row,Sequence,PBM E-score
1,AATTATAA,0.224
2,AAACGGTA,0.301
3,TACATGTA,0.255
4,CATGAATA,0.0196
5,AATAATTC,0.263
6,TTACGGAA,0.266
7,CAAGACAA,0.0625
8,ATTGTTAG,0.153
9,ACTTTGTA,0.0238
10,CGTATTAA,0.0173
11,GTGAAATA,0.0605
12,GTACAAAA,0.233
13,AATTTACG,0.239
14,AAACGGAG,0.0915
15,CTAATTTA,0.19
16,AGTCACGG,0.00648
17,ACCCTGCA,0.122
18,AATGTGAT,0.232
19,GAACCAAA,-0.0377
20,TAACACTA,0.245
21,AGCTGAAA,-0.101
22,GTATCATA,0.276
23,CATATTTA,0.185
24,AATTTACC,0.145
25,TAACGATA,0.261

row,Sequence,PBM E-score
1,ACTTATTA,0.263
2,CGAAGTAA,0.0985
3,GATAGATA,0.0286
4,ACTTGTCT,-0.0439
5,TGAGTAAA,0.161
6,CCGCATGC,-0.00346
7,ACCATTAA,0.26
8,ACCATGCG,0.0314
9,CTGTGTTA,0.162
10,AGACTATC,0.0563
11,ACAGGGTG,-0.126
12,AGAGCCCA,-0.112
13,GTTAGTAA,0.217
14,TATAATGA,0.136
15,GTATTCAC,0.113
16,GTGCCGCA,-0.0486
17,TTCCCGAA,0.115
18,ATTTTCCC,0.0787
19,ACGTGTTG,0.0914
20,CTAATCTA,0.00845
21,TATTAAAA,0.217
22,CAAGCTAG,-0.0475
23,ACAAAAAG,0.239
24,AGTAAATC,0.159
25,AAGTAAAT,0.26

row,Sequence,PBM E-score
1,GCAATTAC,0.102
2,GTTACTCA,0.161
3,ACGCTATC,0.109
4,ATATATGG,0.259
5,ACAGAGAT,0.0805
6,ACTATAAA,0.237
7,AATTAGTC,0.303
8,CGAGGCGC,-0.0513
9,ACGCGTAA,0.0957
10,CCAGAAAC,0.0139
11,AAAAGTAG,0.105
12,CTACGCGC,-0.0286
13,GTTTGTCA,0.133
14,ACTAATTC,0.178
15,CTGTTTCA,0.0525
16,CCTTTATA,0.0052
17,ACAAGAAT,0.1
18,ACATAATA,0.353
19,AATATGGG,0.0708
20,CTGTGAAA,0.264
21,AGAGGTAT,0.256
22,CAGCGACG,-0.0734
23,CTAATAAC,0.15
24,CCTCGCAC,-0.133
25,AATCAATC,0.139

row,Sequence,PBM E-score
1,ACGCGCAC,-0.015
2,GTGTAACA,-0.00489
3,TAAACTAA,0.282
4,AACCATAA,0.15
5,CGTAATAC,0.318
6,AACGGCGG,-0.208
7,GGAGCGCA,-0.261
8,CTATAATA,0.0592
9,CAATATGG,-0.00272
10,ATCGTATG,0.0469
11,GAAATAAA,0.14
12,TACTAACA,0.294
13,AGCCGTGC,-0.233
14,AGAATCGG,-0.0519
15,GTAATTTA,0.238
16,ATTCAGAA,0.0683
17,TCGGGGAA,0.0864
18,AAGAATTG,0.171
19,AAGGCCAC,-0.143
20,GAGCGTCC,-0.223
21,ATTACAGG,0.268
22,GCAGGTTA,-0.0925
23,AAAGAGGC,-0.0407
24,AGCGCGCA,0.24
25,CATGACAA,0.143

row,Sequence,PBM E-score
1,CAAATACC,0.0818
2,GAGGTCTA,-0.165
3,AGCTTTAA,0.0942
4,CAAGTGTG,0.0428
5,AAGGAGCG,0.00726
6,GATAGACA,0.0506
7,GCAGATAA,-0.0214
8,AACGGATA,0.255
9,ATCGCACC,-0.106
10,AAAGAACC,0.0747
11,CCAGTAAC,0.0196
12,AAGGTTCC,-0.0546
13,ATCGACTC,-0.161
14,ACACCAGG,-0.237
15,GTGTGAAA,0.133
16,GAATAGAA,0.125
17,AAACGATA,0.0765
18,AATACACG,0.0582
19,GCAATTAA,0.112
20,ACGGCTAT,-0.0939
21,AATAGTAG,0.206
22,CCGAGCAA,-0.0253
23,GTATAACA,0.133
24,ATAATAGG,0.157
25,CAAATGGA,-0.0854

row,Sequence,PBM E-score
1,ATACCATC,0.119
2,GCTAATAC,0.176
3,ACTAATAC,0.288
4,AAATTATG,0.208
5,GTAAGCAA,0.27
6,ATTGAAAA,0.266
7,ACCTAATC,0.245
8,GGATTGCC,-0.116
9,CTTACAAA,0.19
10,AGAATGCG,0.0426
11,CTTACGAA,0.259
12,CAAACTGC,0.0735
13,ACGAAAAA,0.0676
14,CAATAGAC,0.111
15,AGTGCTCG,-0.11
16,ATGCGCAT,0.315
17,ACTAGCGC,0.0683
18,CAATATAG,0.218
19,AAGCGCTC,-0.0695
20,GGTAATTA,0.221
21,ATTTATTG,0.0964
22,CCGATGTC,0.0178
23,CTGGGCCC,-0.273
24,GATGAATA,0.242
25,CTTAATCA,0.166

row,Sequence,PBM E-score
1,AGTTGTGA,0.108
2,AGAACAAT,0.221
3,ATTACTTA,0.257
4,ATACCTAA,0.273
5,GTGTATGA,0.0534
6,CCATGAGG,-0.0244
7,CTATCTCA,-0.0511
8,ACGCGAAT,0.106
9,GGTTTATA,0.0813
10,GAACTGTA,0.208
11,CAAATCCA,0.151
12,GCCTATGA,-0.134
13,CGAATCGA,0.301
14,CCTAATAA,0.146
15,GCCTTTTA,-0.0778
16,AAAGAAAG,0.231
17,AAAGTATA,0.235
18,AAATCCTT,-0.0476
19,GGACGTAA,-0.0155
20,ATCACGTA,0.311
21,AATTTCCA,0.267
22,AGTATTAA,0.186
23,GGTCGCCA,-0.186
24,GTTTCATA,0.0741
25,AAGGCCCC,-0.285

row,Sequence,PBM E-score
1,CGACAACG,0.0404
2,ATTACGGC,0.241
3,CTAATGGA,-0.0109
4,ATCTGGAG,-0.165
5,AGCATGAC,-0.037
6,GTTGGTAA,0.149
7,GTTCATTA,0.259
8,AATACAAA,0.259
9,ACATTTCG,0.0557
10,AGAGCTCC,-0.275
11,AAGCTAAC,0.0596
12,GATTACGC,0.108
13,CGTTCTGA,-0.106
14,TGGGGACA,-0.0974
15,GACATGTA,0.162
16,CTTGGTAA,0.101
17,ATTTCATG,-0.0106
18,AAAATCTA,0.0549
19,CATTAAGA,0.0516
